# Screens from PubChem BioAssay.
# NOMO-1 viab = STK33 inhibitor candidate reducing NOMO-1 cell viability. AID 2330. 7.5% of 37,000 active. inhibition, % (no concentration beside the values). NOMO-1 AML viability, CellTiter-Glo luminescence, 72 h; in the data active means inhibition above about 80%; inconclusive means no clear call, values can overlap the other calls
# PD-1 reversal = activators reversing PD-1 mediated T-cell inhibition | primary human CD4 T cells, PD-L1 beads, CellTiter-Glo 96 h | activation, % (test concentration not listed) | 29,000 tested, under 10 active | AID 2316; call rule not given here;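 further: 0% = median vehicle wells and 100% = positive control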
# STK33 kin inh = inhibitors of human STK33 kinase. 0.44% of 27,000 active. Q9BYT3. AID 2322. inhibition, % at 12.5 µM. ADP-Glo luminescence, MBP substrate; in the data active means inhibition above about 20%; inconclusive means no clear call, values can overlap the other calls
# Target sequence (Q9BYT3 whole entry, looked up): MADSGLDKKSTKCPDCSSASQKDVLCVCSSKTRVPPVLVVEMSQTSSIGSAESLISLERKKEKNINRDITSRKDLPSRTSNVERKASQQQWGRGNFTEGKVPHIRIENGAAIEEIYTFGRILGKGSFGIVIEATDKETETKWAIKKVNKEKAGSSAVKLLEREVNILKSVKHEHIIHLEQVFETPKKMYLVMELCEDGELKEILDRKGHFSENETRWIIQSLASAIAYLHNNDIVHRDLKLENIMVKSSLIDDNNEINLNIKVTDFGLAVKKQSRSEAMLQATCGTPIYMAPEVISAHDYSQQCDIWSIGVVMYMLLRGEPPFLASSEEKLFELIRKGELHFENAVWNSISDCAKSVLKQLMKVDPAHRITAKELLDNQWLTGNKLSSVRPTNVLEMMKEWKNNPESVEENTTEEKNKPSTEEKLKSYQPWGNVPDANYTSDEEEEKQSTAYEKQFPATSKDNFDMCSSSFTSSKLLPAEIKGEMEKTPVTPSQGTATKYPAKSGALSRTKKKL
# * hit, by the source's call; ? = inconclusive; . = no result shown. The entries come from a sample that favours hits as a whole.
SMILES,NOMO-1 viab,PD-1 reversal,STK33 kin inh
C[C@H]1CN([C@@H](C)CO)C(=O)Cc2cc(NS(=O)(=O)c3ccc(F)cc3)ccc2O[C@@H]1CN(C)CC1CCCCC1,123*,-1,-1
C[C@H]1CN([C@@H](C)CO)C(=O)Cc2cc(NC(=O)NC3CCCCC3)ccc2O[C@@H]1CN(C)Cc1ccccc1,27,2,-1
COc1ccccc1OCC(=O)Nc1ccc(-c2nc3ccc(C)cc3[nH]2)cc1,110*,-8,17
Cc1cc(C)nc(SCC(O)COc2ccc(Cl)cc2)n1 (stereo not drawn),-3,.,-4
O=C(Nc1sc2c(c1C(=O)Nc1ccccc1)CCCC2)c1ccccc1,32,-1,.
C[C@@H]1CN([C@H](C)CO)C(=O)Cc2cc(NS(=O)(=O)c3ccc(F)cc3)ccc2O[C@@H]1CN(C)Cc1ccccc1,13,0,-1
C[C@@H]1CN([C@H](C)CO)C(=O)c2cc(NS(=O)(=O)c3ccc(Cl)cc3)ccc2O[C@@H]1CN(C)Cc1ccc(C(F)(F)F)cc1,116*,-2,.
Cc1nc(-c2ccccc2)sc1C(=O)C1C(=O)C(=O)N(CCCN2CCOCC2)C1c1cccs1 (stereo not drawn),2,2,-2
CCOc1cc(C)c(Cl)cc1S(=O)(=O)n1cnc2ccccc21,23,-1,-3
C[C@@H]1CN([C@H](C)CO)C(=O)c2cccc(NC(=O)Nc3ccccc3)c2O[C@H]1CN(C)Cc1ccc(C(=O)Nc2ccccc2N)cc1,139*,-4,.
Cc1c(NC(=S)NC(=O)COc2ccccc2)cccc1-c1nc2ccccc2s1,6,.,-2
C[C@@H]1CN([C@H](C)CO)C(=O)c2cccc(NC(=O)Nc3ccc(F)cc3)c2O[C@H]1CN(C)Cc1ccc(C(=O)O)cc1,-1,2,.
c1ccc2c(Cc3c[nH]c4ccccc34)c[nH]c2c1,-10,.,-3
COc1cc(O)c2c(=O)cc(-c3ccc(OC)c(-c4c(O)cc(O)c5c(=O)cc(-c6ccc(O)cc6)oc45)c3)oc2c1,108*,.,1
Cc1ccc(NC(=O)CSc2nc3ccccc3s2)cc1C,.,.,-1
Cc1ccc(-c2csc3nc4c5ccccc5c(NCCCN5CCOCC5)nn4c(=O)c23)cc1,114*,-15,3
Cc1ccc(S(=O)(=O)N(C)C[C@@H]2Oc3c(NC(=O)Nc4ccc(C(F)(F)F)cc4)cccc3C(=O)N([C@@H](C)CO)C[C@@H]2C)cc1,39,-1,.
O=C1CC2(CCCC2)C(=O)N1c1cc(C(F)(F)F)cc(C(F)(F)F)c1,18,1,.
COc1ccc(OCC(=O)Nc2c(C(=O)c3ccc(C)c(F)c3)oc3ccccc23)cc1,-10,0,-2
O=C(CN1C(=O)c2ccccc2S1(=O)=O)Nc1cccc(Br)c1,6,3,8
Cc1ccc(S(=O)(=O)Nc2cccc3c2O[C@@H](CN(C)Cc2ccc(C(=O)Nc4ccccc4N)cc2)[C@@H](C)CN([C@@H](C)CO)C3=O)cc1,134*,-1,.
C=CC[n+]1ccc2ccccc2c1,4,2,-2
C=C1C(=O)O[C@H]2CC(C)C3CC[C@@]4(C)O[C@@]34CC12 (stereo partly drawn),.,.,-2
CC(C)(C)Nc1nc(SCC(N)=O)nc(N2CCOCC2)n1,-23,4,1
CC(C)n1c(-c2ccccc2)nc2ccccc21,0,0,.
SMILES,NOMO-1 viab,PD-1 reversal,STK33 kin inh
C[C@H]1CN([C@@H](C)CO)C(=O)Cc2cc(NS(=O)(=O)c3ccc(Cl)cc3)ccc2O[C@H]1CN(C)Cc1ccc(Cl)c(Cl)c1,97*,1,-1
C[C@@H]1CN([C@H](C)CO)C(=O)Cc2cc(NC(=O)Nc3cccc4ccccc34)ccc2O[C@@H]1CN(C)Cc1ccc(Oc2ccccc2)cc1,111*,-5,-7
C[C@H](CO)N1C[C@H](C)[C@H](CN(C)C(=O)Nc2ccc(C(F)(F)F)cc2)Oc2c(NC(=O)Nc3cccc4ccccc34)cccc2C1=O,102*,-6,.
CC(C)OC(=O)CCN1C(=O)/C(=C/c2ccccc2)SC1=S,40,-2,.
CCCc1cc(=O)[nH]c(Nc2nc(C)c3cc(OC)ccc3n2)n1,11,1,-7
COc1cc(C)c2c(=O)c3c(O)cc(O)cc3oc2c1,3,1,3
C[C@@H]1CN([C@@H](C)CO)C(=O)c2cc(NC(=O)Cc3cn(C)c4ccccc34)ccc2O[C@H]1CN(C)C(=O)Nc1cccc2ccccc12,18,-1,.
COc1cc(OC)cc(OCC(O)Cn2cnc3ccccc32)c1 (stereo not drawn),22,1,2
O=C(CSc1nc2ccccc2[nH]1)Nc1ccc(Cl)cc1O,56,0,6
CC(C)NC(=O)Nc1ccc2c(c1)CC(=O)N([C@H](C)CO)C[C@H](C)[C@H](CN(C)S(=O)(=O)c1ccc(Cl)cc1)O2,24,.,0
C[C@@H]1CN([C@@H](C)CO)C(=O)c2cc(NC(=O)Nc3ccc4c(c3)OCO4)ccc2O[C@H]1CN(C)Cc1ccc(-c2ccccc2)cc1,116*,2,.
C=C1C(=O)O[C@@H]2C[C@H](C)[C@@H]3CC(=O)C(C)=C3C[C@H]12,121*,-15,-4
COC(=O)c1cc(Cc2ccccc2)sc1NC(=O)c1cc(-c2cccnc2)nc2ccccc12,9,.,0
C[C@H](CO)N1C[C@H](C)[C@H](CN(C)Cc2ccc(Oc3ccccc3)cc2)Oc2c(NC(=O)Nc3ccc4c(c3)OCO4)cccc2C1=O,116*,-3,.
C[C@H]1CN([C@@H](C)CO)C(=O)Cc2cc(NC(=O)Nc3cccc4ccccc34)ccc2O[C@H]1CN(C)Cc1ccc(Cl)c(Cl)c1,88*,-1,-4
C[C@@H]1CN([C@H](C)CO)C(=O)Cc2cc(NC(=O)CCCCCC(=O)Nc3ccccc3N)ccc2O[C@H]1CN(C)CC1CC1,51,-1,.
Cc1cc(=O)oc2cc(OC(C)C(=O)Nc3ccccc3[N+](=O)[O-])ccc12 (stereo not drawn),12,.,5
CCOC(=O)N1CC=C2C(C1)C(c1cccc(C(F)(F)F)c1)C(C#N)=C(N)C2(C#N)C#N (stereo not drawn),113*,-23,2
Cc1ccc(S(=O)(=O)Nc2ccc3c(c2)CC(=O)N([C@@H](C)CO)C[C@H](C)[C@H](CN(C)Cc2ccc(Oc4ccccc4)cc2)O3)cc1,120*,3,7
CN1C(=O)c2cccc(NC(=O)C3COc4ccccc4O3)c2C1=O (stereo not drawn),-2,.,-4
CCN(CC)CC(O)Cn1c(C)c(-c2ccccc2)c2cc([N+](=O)[O-])ccc21 (stereo not drawn),94*,.,5
COc1cccc(CO)c1OCC(=O)Nc1ccc(F)cc1,-1,2,-7
C[C@H](CO)N1C[C@H](C)[C@@H](CN(C)Cc2ccc(-c3ccccc3)cc2)Oc2ccc(NS(=O)(=O)c3ccc(F)cc3)cc2C1=O,22,-1,.
COc1ccc(OC)c(C(=O)CSc2nnc(-c3ccncc3)n2-c2ccc(C)cc2)c1,20,-1,-1
C[C@H](O)C1=CC2(CC[C@@H]3C(C(=O)O)=CO[C@@H](O[C@@H]4O[C@H](CO)[C@@H](O)[C@H](O)[C@H]4O)[C@@H]32)OC1=O (stereo partly drawn),.,.,-2
CC1CCC/C=C2\C(=O)C=CC3OC(/C=C/C=C/C=C/C(=O)O)=C(C(=O)O1)C23 (stereo not drawn),122*,-31,-5
C[C@H]1CN([C@@H](C)CO)C(=O)c2cc(NC(=O)Nc3ccc(C(F)(F)F)cc3)ccc2O[C@H]1CN(C)Cc1ccc(Oc2ccccc2)cc1,83*,-5,.
Cc1ccc(-n2c(SCC(=O)Nc3c(F)cc(F)cc3Br)nc3ccccc3c2=O)cc1,27,.,0
